# Measured potencies and affinities stand elsewhere. The source made the active and inactive calls.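 The calls were made as follows: active = growth inhibitors whose fitted half-maximal dose is no more than twice the top valid dose; inconclusive = flat curve with 30 to 70% inhibition, or unreliable fit; inactive = the rest.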
# Assay: antimalarial activity against Dd2 parasites – SYBR Green fluorescence, erythrocytes, dry powder, set 2, dose response (AID 1159574)
# Settings: P. falciparum Dd2 in erythrocytes, SYBR Green growth, 72 h; series mostly up to 21 µM
row,SMILES,outcome
1,O=C(c1ccccc1F)N1CC(=O)N2[C@@H](CO)[C@@H](c3ccc(-c4cccnc4)cc3)[C@@H]2C1,inactive
2,O=C(c1ccccc1F)N1CC(=O)N2[C@@H](CO)[C@H](c3ccc(-c4cccnc4)cc3)[C@@H]2C1,inactive

# Reference: PubChem BioAssay AID1159574 (Broad Institute, 2015)
